# Assay outcomes (PubChem BioAssay)
# Shown are actives, neighbours in structure and some others; about 18% of the full set was active somewhere.
# CtBP-E1A inh = qHTS Assay for Inhibitors of the CtBP/E1A Interaction | AlphaScreen GST-E1A/His-CtBP binding, 1536-well; active compounds read low | 340,000 tested, 0.49% active | CtBP / adenovirus E1A interaction (AlphaScreen) | activity change, % (concentration not given with the values); in the data active = activity change below about -65%; inconclusive = mostly about -30% to -63%
#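 Homogeneous bead-based format: GST-tagged E1A captured on glutathione donor beads, His-tagged CtBP on nickel acceptor beads; compounds precede bead addition by 2 h at 37 °C.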
# TDP1 inh = qHTS Assay for Inhibitors of Tyrosyl-DNA Phosphodiesterase (TDP1) | Tyrosyl-DNA phosphodiesterase 1 (Homo sapiens), Q9NUW8 | recombinant TDP1, AlphaScreen DNA substrate cleavage | Potency, µM (doses to about 130 µM), for the others: at the top dose activity change, negative = inhibition, usual class: inhibitors | 350,000 tested, 0.28% active | AID 485290, 2010; note: potency is the fitted concentration of half-maximal effect; nearly all actives have a fitted effect of over 40% in size
# Target sequence (Q9NUW8 whole entry, looked up): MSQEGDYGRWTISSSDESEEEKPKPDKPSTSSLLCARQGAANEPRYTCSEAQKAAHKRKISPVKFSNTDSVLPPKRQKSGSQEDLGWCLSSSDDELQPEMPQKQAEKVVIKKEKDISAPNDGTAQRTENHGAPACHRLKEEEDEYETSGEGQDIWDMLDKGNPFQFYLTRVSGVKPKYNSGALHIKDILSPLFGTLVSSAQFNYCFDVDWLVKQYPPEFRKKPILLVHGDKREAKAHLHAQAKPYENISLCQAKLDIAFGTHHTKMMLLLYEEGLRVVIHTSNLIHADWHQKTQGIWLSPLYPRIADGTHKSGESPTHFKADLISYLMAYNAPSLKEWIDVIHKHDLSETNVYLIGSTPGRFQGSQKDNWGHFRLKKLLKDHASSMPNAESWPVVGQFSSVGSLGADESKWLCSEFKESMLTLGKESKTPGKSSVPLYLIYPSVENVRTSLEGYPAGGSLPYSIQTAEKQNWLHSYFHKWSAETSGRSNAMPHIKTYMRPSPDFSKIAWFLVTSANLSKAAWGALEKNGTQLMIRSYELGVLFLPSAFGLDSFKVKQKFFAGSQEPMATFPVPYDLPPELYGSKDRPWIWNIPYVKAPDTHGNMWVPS
#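 Steps: enzyme plus compound, 15 min RT; add biotin/phosphotyrosine-FITC oligonucleotide (15 nM final), react 5 min; add donor/acceptor beads (10 ug/ml final), 10 min; read AlphaScreen. Tdp1 at 1 nM final.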
# DT40 TDP1 CPT = qHTS for Inhibitors of human tyrosyl-DNA phosphodiesterase 1 (TDP1): qHTS in cells in presence of CPT. 420,000 tested, 12% active. AID 686979, 2013. Potency, µM (series often up to 46.2 µM), inactives show top-dose activity change, negative = growth inhibition, hits mostly inhibitors. chicken DT40 Tdp1-/-;hTDP1 cells + 20 nM CPT, ATP luminescence, 48 h; note: potency is the fitted concentration of half-maximal effect; nearly all actives have a fitted effect of over 55% in size
#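 Cell growth measured by CellTiter-Glo luminescence after a minimum 48 h, 37 C compound exposure with 20 nM CPT in Tdp1-knockout DT40 cells stably expressing hTDP1, seeded 400/well; qHTS titration format.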
# Six1-Eya2 inh = qHTS Assay for Inhibitors of the Six1/Eya2 Interaction | AlphaScreen GST-Six1/His-Eya2 binding, biochemical; active compounds read low | Homeobox protein SIX1 (Homo sapiens) + Protein phosphatase EYA2 (Homo sapiens), … | 360,000 tested, 0.56% active | activity change, % (test concentration not listed); in the data active = activity change below about -65%; inconclusive = mostly about -30% to -63%
#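 Compounds are tested against tagged Six1 and Eya2 proteins bridged by glutathione donor and nickel acceptor beads; after a one-hour incubation at 37 °C without light, AlphaScreen emission is recorded.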
# TDP1 cell noCPT = qHTS for Inhibitors of human tyrosyl-DNA phosphodiesterase 1 (TDP1): qHTS in cells in absence of CPT. DT40 Tdp1-/- hTDP1 cells, no CPT, ATP luminescence, 48 h. Potency, µM (highest dose often 46.2 µM), for inactives: at the top dose activity change, negative = growth inhibition, usual class: inhibitors. 420,000 tested, 15% active. AID 686978, 2013; note: potency is the fitted concentration of half-maximal effect; nearly all actives have a fitted effect of over 55% in size
#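 Compound effects on proliferation are scored in DT40 Tdp1-/-;hTDP1 cells in the absence of CPT. ATP levels (CellTiter-Glo luminescence) are recorded after a ≥48 hr, 37 °C incubation.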
# IL1B secr inh = qHTS for Inhibitors of Inflammasome Signaling: IL-1-beta AlphaLISA Primary Screen. THP-1 LPS/ATP IL-1B secretion, AlphaLISA, 16 h; active compounds read low. activity change, % at 57.5 µM. 360,000 tested, 4.7% active; in the data active = activity change below about -50%; inconclusive = mostly about -30% to -49%
#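 THP-1 cells pretreated 1 hr with compounds (up to 57.5 uM final), then stimulated with LPS (250 ng/mL final) plus ATP (1.25 mM final); secreted IL-1B measured by AlphaLISA after 16 hr, decreased signal indicating inhibition.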
# Active calls of the source: *; ? = inconclusive; . = no result shown; [ ] = dose if it differs, or a comment. Unless noted, calls come from the whole dose curve; as a rule, active = well fitted curve in the direction sought with a large enough effect; inconclusive = small, poorly fitted or top-dose-only effect, or another doubt; inactive = no such curve, though single readings can be large; an effect the other way counts as inactive or inconclusive. % is set by controls: 0 for no effect and ±100 for the full control effect.
SMILES,CtBP-E1A inh,TDP1 inh,DT40 TDP1 CPT,Six1-Eya2 inh,TDP1 cell noCPT,IL1B secr inh
CCCSc1ccc([C@@H]2[C@@H]3C(=O)N(CC)C(=O)[C@@H]3[C@]3(C(=O)OC)CCCCN23)cc1,-12,-2%,18µM*,4,21µM*,14
Cc1cccc(CN2CCC(C(=O)Nc3ccc(Oc4cccnc4)cc3)CC2)c1,-6,1%,?,-3,?,-6
COc1ccc(C(=O)Nc2cccc(NC(=O)c3cccs3)c2)cc1,1,.,?,-11,?,?
O=C(CSc1nc2cc(Cl)ccc2s1)NC(=O)NCc1ccco1,-9,-3%,-13%,-21,?,25
Cc1ccc(Oc2ccc(S(=O)(=O)NCC(C)(C)N3CCOCC3)cc2)cc1,-3,11%,-64%,-22,-79%,8
O=C(CSCc1cccc(CSCC(=O)Nc2ccc3ccccc3c2)n1)Nc1ccc2ccccc2c1,-1,5%,?,-8,15µM*,-26
O=C(CSCc1cnn(-c2ccccc2)c1-n1cccc1)NCCN1CCOCC1,-7,3%,-14%,-3,-24%,-1
O=C(Nc1ncc(Cc2ccc(SC(F)F)cc2)s1)c1ccc(OC(F)F)cc1,10,8%,1.3µM*,13,1µM*,22
C=CCn1cc(CN2CCC(C(=O)Nc3ccc(Oc4cccnc4)cc3)CC2)c(C)n1,0,4%,-9%,-2,-13%,11
COC(=O)/C(=C1/Oc2ccc(C(C)(C)C)cc2S1)C(F)(F)F,1,3%,-3%,8,22%,0
O=C(NCCN1C(=O)S/C(=C\c2cccnc2)C1=O)C1=NN(c2ccccc2)C(=O)CC1,?,0%,?,-29,23µM*,0
O=C(Nc1cccc(S(=O)(=O)N2CCCCC2)c1)C1CCC1,0,5%,-17%,16,-13%,3
CC(c1ccccc1)N1CCn2c(nc3cc(NC(=O)c4cccs4)ccc32)C1 (centres undefined),-6,12%,26µM*,?,?,.
Cc1cccc2cc3c(N)c(C(=O)N4CCOCC4)sc3nc12,-13,-5%,2.1µM*,6,1.6µM*,-55*
Cc1ccccc1NC(=O)CCC(=O)N1CCSc2ccccc21,.,5%,-27%,.,?,.
COc1cc(NC(=O)C(CC(C)C)NS(=O)(=O)c2ccc3c(c2)CCN3C(C)=O)cc(OC)c1 (centres undefined),.,-5%,-25%,.,3%,.
C(#Cc1ccccc1)CN1CCOCC1,9,-1%,8%,6,1%,25
CC(=O)Nc1cccc(C(=O)NNC(=O)c2ccccc2-n2cccc2)c1,4,3%,-7%,-1,26%,0
Oc1ccc[n+](/C=C\c2ccccc2)c1,11,8%,?,14,?,17
C#CC[N+]1(CC#Cc2ccccc2)CCCCC1,-15,1%,16µM*,12,16µM*,11
Nc1c(C(=O)Nc2ccc3c(c2)OCCO3)nnn1CCc1ccccc1,1,7%,4.6µM*,-3,3.3µM*,-2
C=CCOC(=O)C1=C(C)NC(SCC(=O)N(CC)CC)=C(C#N)C1c1ccccc1 (centres undefined),-1,0%,21µM*,9,21µM*,-51*
Cc1cccc(C(=O)NC(=S)Nc2ccc(S(=O)(=O)N3CCCCC3)cc2)c1,-11,4%,18µM*,-18,15µM*,-1
O=C(NCc1cccnc1)c1cc([N+](=O)[O-])ccc1N1CCOCC1,7,0%,1%,-1,-1%,-2
O=C(c1ccc(Br)cc1)N(Cc1nc2ccccc2c(=O)[nH]1)C1CCCC1,-27,4%,?,-18,18µM*,?
SMILES,CtBP-E1A inh,TDP1 inh,DT40 TDP1 CPT,Six1-Eya2 inh,TDP1 cell noCPT,IL1B secr inh
COc1cccc(N/C(SCc2ccccc2Cl)=C(/C#N)C(=O)NCc2cccs2)c1,-2,0%,?,-11,?,-27
Cc1ccc(CN2CCSc3ccc(C(=O)NCc4ccccn4)cc32)cc1,-29,11%,?,-15,-16%,-2
Fc1ccc(-c2nc(Nc3cccc(C(F)(F)F)c3)nc3c2COc2ccccc2-3)cc1,.,9%,?,.,?,.
CCN1CCC(N(Cc2ccc(F)cc2)C(=O)Nc2cccc(C(F)(F)F)c2)CC1,.,-1%,16µM*,.,16µM*,.
Cc1cc(C(=O)N/N=C/c2ccc[nH]2)no1,-26,2%,?,-9,18µM*,-8
Cc1cccc(C)c1-n1nnnc1C1(C)CCC(=O)N1CCCn1ccnc1 (centres undefined),5,.,4%,5,-22%,10
Cc1cc(C)n(-c2nc(-n3nc(C)cc3C)c3c4c(sc3n2)COC(C)(C)C4)n1,.,4%,.,.,.,.
Cc1nn(S(=O)(=O)c2ccc(Cl)cc2)c(C)c1Sc1ccc([N+](=O)[O-])cc1,9,6%,16µM*,1,16µM*,-10
Cc1cccc(-n2ncc3c(N4CCN(c5ccccc5)CC4)ncnc32)c1,.,5%,21µM*,.,?,.
COc1cccc(CN2CCC(C(=O)Nc3ccc(-c4cccc(C)c4)cc3)CC2)c1O,-17,.,16µM*,-19,16µM*,0
CCOc1ccc(-n2c(SCC(=O)Nc3cc(C)ccc3C)nc3c([nH]c4ccccc43)c2=O)cc1,.,0%,13µM*,.,16µM*,.
CCn1c(=O)sc2cc(NS(=O)(=O)c3ccc(F)c(C)c3)ccc21,.,2%,10µM*,.,10µM*,.
Cc1cc(OCC(=O)Nc2ccncc2)ccc1[N+](=O)[O-],-12,5%,?,3,21µM*,8
CCCCNC(=O)C1(C)CCCCN1C(=O)c1cc(-c2ccccc2)cs1 (centres undefined),6,.,13µM*,11,8.2µM*,33
CNc1ccnc(-c2ccccc2CN(C)C)n1,.,7%[56.1 µM],4%,.,-15%,.
